# Data from the supplement of paper PMC6555819.
# Assays:
# Assay in all cases: PBM binding z-score (relative to random genomic background probes); higher = stronger binding; sequences stand for … in GC…GCGATTGACAGCGTAGAATGAAGG
# [1] = system: RARb homodimer (NR concentration 270 nM)
# How it was run: (§1)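 Custom Agilent 4×180K protein-binding microarrays carried double-stranded probes. Their 34-nt variable regions held direct-repeat seeds, single-nucleotide variants, half-site ablations and random human genomic background sequences. Arrays were incubated 1 h with ligand-free nuclear receptor dimers in PBS pH 7.4, 2% milk, 0.02% Triton X-100, 1 mM DTT, 0.2 mg/mL BSA and 0.4 mg/ml salmon testes DNA. Antibodies against each partner (one per run) detected binding, and scanned fluorescence was regression-normalized. Binding z-scores use random background probes as reference.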
# [2] = system: RARg:RXRa (NR concentration 270 nM, RXRa partner concentration 90 nM)
# How it was run: as §1
# [3] = system: RARg homodimer (NR concentration 270 nM)
# How it was run: as §1
# [4] = system: RXRa DBDmut IVT, anti-RXR (DBD mutation: RXRa K156A/R161A, NR concentration 90 nM)
# How it was run: as §1
# [5] = system: RXRa homodimer (NR concentration 180 nM)
# How it was run: as §1
# [6] = system: THRa:RXRa (NR concentration 90 nM, RXRa partner concentration 90 nM)
# How it was run: as §1
# [7] = system: THRa homodimer (NR concentration 90 nM)
# How it was run: as §1
# [8] = system: VDR homodimer (NR concentration 270 nM)
# How it was run: as §1
Sequence,PBM binding z-score [1],PBM binding z-score [2],PBM binding z-score [3],PBM binding z-score [4],PBM binding z-score [5],PBM binding z-score [6],PBM binding z-score [7],PBM binding z-score [8]
GCCGACAGGTGAAACGCAGGTAACTCAGGGTGGC,-0.0352,0.819,0.229,-0.346,0.514,1.35,-0.657,-0.993
ACTAGCAGGCCTAGGGTCACTCAAGATTAGTCCG,2.83,2.61,2.35,0.221,3.15,3.27,2.26,1.07
TCTAGTTGGTCAAAGGGCACACACTCGAAATGCG,2.36,2.72,1.97,0.876,2.62,1.12,-0.0377,0.575
TAGCCTAAGTCAGATCGGGCCAGTATACGCTATA,-0.342,-0.329,-0.306,-0.669,-0.25,1.43,-0.221,-0.691
TCATATAGGTAACTGCTAGGTGAAAGTCCGATCT,0.607,0.501,0.315,1.53,0.853,1.43,0.668,0.0262
TCAGACAGGGGAAGGTAACTCAGGTACGCAGTCG,0.725,0.0159,-0.128,1.16,0.547,1.38,1.02,0.491
TCTCGCAGGACACGAAAGGTCAGAGCTCGACATC,4.29,4.42,4.47,1.05,4.07,3.42,0.878,0.759
